Experimental data as given in ChEMBL document CHEMBL3988442, “University of Dundee, Small-Polar-MMV Screening Library” (2021).
The campaign covered roughly 69,000 compounds. About 950 (1.4%) showed an effect of 50% or more. The sample holds strong results, similar compounds and a random draw of the others, so the mix is not that of the screen.

tested on: Mycobacterium tuberculosis; assay: Cornell M. t heat shock assay; assay type: functional, organism-based; parameters: dose or concentration left out as unconfirmed; also: in the data most compounds retested in dose-response had high values

| Structure (SMILES) | Percent Effect [%] |
| --- | --- |
| O=C(Cc1ccccc1)N1CCCC2(COCCN(CC3CC3)C2)C1.O=C(O)C(F)(F)F (stereo not given) | -3.666 |
| Cl.c1ccc(CCNc2cccc(C3CCCNC3)n2)cc1 (stereo not given) | -24.38 |
| OCc1csc(N2CCCC(COc3cccc(F)c3)C2)n1 (stereo not given) | -18.57 |
| Cn1ncc2c(=O)[nH]c(CN3CCCC3c3ccsc3)nc21 (stereo not given) | -12.54 |
| Cc1cnc(N2Cc3nccn3CC(Cn3ncccc3=O)C2)nc1.O=C(O)C(F)(F)F (stereo not given) | -35.14 |
| CCOCc1cnc2n1CCN(C(=O)c1cn(C)c3ccccc13)C2C (stereo not given) | 8.997 |
| COc1nccnc1-c1cc(NC2CCCC2)nc2[nH]ccc12 | 103.35 |
| CCn1ccc(C(=O)N2CCCC2c2nnc(-c3scnc3C)o2)n1 (stereo not given) | -2.34 |
| O=C(O)C(F)(F)F.O=C1NCC[C@]12CN(CC1CCOCC1)C[C@H]2c1ccccc1 | -6.347 |
| O=C(O)C(F)(F)F.O=C1CCC2(CCN(Cc3ccc(F)cc3)CC2)N1Cc1ccccc1 | 1.967 |
| O=C(C1CC(F)(F)C1)N1C[C@@H]2CN(CC3CCCC3)CCO[C@@H]2C1.O=C(O)C(F)(F)F | -23.11 |
| O=S1(=O)C[C@@H]2[C@H](C1)N(Cc1cc(Cl)cc(Cl)c1)CCN2CC1CC1 | 99.37 |
| CN1CCOC(CNCc2csc(C3CCCC3)n2)C1 (stereo not given) | 51.17 |
| COCC1c2nnn(CC3CC3)c2CCN1C(=O)c1ccnnc1 (stereo not given) | -6.272 |
| CC1(c2ccccc2)CCCN(Cc2cncn2C2CC2)C1 (stereo not given) | 105.6 |
| O=C(NCc1ccccn1)[C@@]12CCO[C@@H]1CCN(c1ncccn1)C2 | 92.45 |
| CC(Cn1cccn1)NCc1csc(-c2cccs2)n1 (stereo not given) | 54.31 |
| CCc1ccc(-c2cc(C(F)(F)F)nc(N3CCC(N)CC3)n2)cc1 | 103 |
| CC(C)OCCCN(CC(=O)N1CCNCC1)C(=O)c1cccc(Cl)c1.O=C(O)C(F)(F)F | -0.6086 |
| Cc1ccc(N2CCO[C@H]3CN(Cc4cccnc4)C[C@H]32)nn1.O=C(O)C(F)(F)F.O=C(O)C(F)(F)F.O=C(O)C(F)(F)F | -30.09 |
| Cn1cnc(S(=O)(=O)N2CCOCC2)c1Cl | -1.938 |
| Cl.O[C@@H]1CN(Cc2cccc(F)c2)CC[C@H]1NCc1ccccn1 | 14.29 |
| Cc1cc(NCc2nnc3n2CCC3)n2nc(C)c(C)c2n1 | -14.51 |
| CCNC(=O)c1cn2cc(-c3ccccc3Cl)n(CC3CC3)c(=O)c2n1 | 99.63 |
| O=C(O)C(F)(F)F.O=C1COC2(CCN(C(=O)c3ccco3)CC2)CN1Cc1ccccn1 | -21.74 |
| Cn1nccc1-c1nnn2c1COCC(CNC1CCOCC1)C2.O=C(O)C(F)(F)F.O=C(O)C(F)(F)F (stereo not given) | 3.559 |
| CC1(C)CC(=O)N(CC(=O)Nc2ccon2)c2ccccc21 | 77.91 |
| CCn1ccc(-c2cc(C(=O)O)n3nc(C)c(Cl)c3n2)n1 | 6.637 |

| Structure (SMILES) | Percent Effect [%] |
| --- | --- |
| CCN(C)c1ncnc2c1CCN(Cc1csc(C)n1)CC2.O=C(O)C(F)(F)F.O=C(O)C(F)(F)F | 2.134 |
| COc1cc(CN(CCCN(C)C)Cc2ccccn2)cc2c1OCO2.O=C(O)CC(O)(CC(=O)O)C(=O)O | -27.2 |
| CC1(C)CN(Cc2c[nH]c(CC3CCCC3)n2)CC[C@]1(C)O | 10.2 |
| NC(=O)NC(=O)CN1CCN(c2nccs2)CC1 | -3.548 |
| Cc1ccc(N2N=C(C(N)=O)S(=O)(=O)c3cccnc32)cc1 | 105.6 |
| Cc1nc(CN2C(=O)CCC23CCN(Cc2cccn2C)CC3)cs1.O=C(O)C(F)(F)F.O=C(O)C(F)(F)F | -21.2 |
| O=C(c1ccccc1)N1CC[C@H]2C[C@@H](c3nnc(C4CC4)o3)O[C@@H]2C1 | 48.55 |
| CCC(CNC(=O)c1ccc(=O)[nH]n1)N1CCc2ccccc2C1 (stereo not given) | -4.669 |
| Br.Cc1cccc(N(CC(=O)c2ccccc2)C2=NCCCCC2)c1 | 15.52 |
| CCOCC1c2c(ncn2C)CCN1C(=O)c1ccoc1 (stereo not given) | 35.15 |
| Cc1nc(CN2CCCC2Cn2cccn2)nc2ccccc12 (stereo not given) | 33.45 |
| CCc1nnc(CN(C)c2cc(C)nc3c(C)c(C)nn23)o1 | -40 |
| COc1ccc(CNC(c2cccc(F)c2)c2cnn(C)c2)cc1 (stereo not given) | -3.342 |
| COCCN1CC[C@@H]2OC[C@H](C(=O)NCc3cccs3)C[C@@H]2C1.O=C(O)C(F)(F)F | -7.487 |
| CC(C)NC(=O)N1CC(=O)c2sc(NC3CCCCC3)nc2C1 | 1.144 |
| CCOc1ncccc1NC(=O)c1cccs1 | -26.07 |
| Cc1nc(CN(C)C2CCN(Cc3ccno3)C2)no1 (stereo not given) | -9.493 |
| CN(C)CC(=O)N1CCc2sc(C(=O)N3CCOCC3)cc21 | 54.7 |
| Cl.c1csc(-c2noc(C3CNC3)n2)c1 | 3.28 |
| CC(C)c1nc(CN2CCc3onc(-c4cccc(F)c4)c3C2)no1 | 35.68 |
| CN1CC(=O)N(c2cnn(C)c2)CC12CCN(CC1CC1)C2.O=C(O)C(F)(F)F.O=C(O)C(F)(F)F (stereo not given) | -40.13 |
| O=C(Nc1ccc(N2CCCCC2)nc1)N1CCc2sccc2C1 | 18.45 |
| COCCN1CCC(CNCc2c[nH]nc2C(C)(C)C)CC1 | -7.94 |
| Cc1cnc(CN(C)C2CCN(Cc3nc4ccccc4n3C)C2)o1 (stereo not given) | 96.91 |
| CCCn1cc(NC(=O)c2cccc(CN3CC[C@H](O)C3)c2)nn1 | 18.76 |
| Cn1ncc(Cl)c1C(=O)N1CCC(c2nnsc2S(C)(=O)=O)CC1 | -21.53 |
| CC(C)OCc1ncn2c1CN(Cc1cccs1)CCC2.O=C(O)C(F)(F)F | -1.604 |
